Test results taken from PubChem BioAssay (NCI).
This is part of a sample that, as a whole, favours compounds with a hit. Of some 83,000 tested, about 20% had one in any assay.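 For each line, cells grew in 96-well plates with the test compound present at a single concentration for 48 hours.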 Values without a mark were called inactive. Activity calls are given as the source filed them. Rule for the calls: active = growth percent below 10; inactive = the rest.

Assays:
Assay in all cases: NCI-60 one-dose screen, 48 h (100 = growth as untreated, 0 = no growth, -100 = all killed)
Settings in all cases: 10 µM unless noted
[1] = system: T-47D breast
[2] = system: BT-549 breast
[3] = system: MDA-MB-435 melanoma
[4] = system: SW-620 colon
[5] = system: HCT-116 colon
[6] = system: HCC-2998 colon
[7] = system: KM12 colon
[8] = system: MCF7 breast

Compound | growth [1] | growth [2] | growth [3] | growth [4] | growth [5] | growth [6] | growth [7] | growth [8]
CCCCCCCCC/C(=N\NC(=O)c1ccncc1)c1ccc(O)c(O)c1O | 33.7% | 38.8% | 53% | 43.1% | 26.7% | 33.3% | 22.4% | 
O=C(OCC1CC2(Cl)C(Cl)=C(Cl)C1(Cl)C2(Cl)Cl)C1C(C(=O)OCC2CC3(Cl)C(Cl)=C(Cl)C2(Cl)C3(Cl)Cl)C2(Cl)C(Cl)=C(Cl)C1(Cl)C2(Cl)Cl (stereo not drawn) | 105% | 97.5% | 106% | 107% | 101% |  | 101% | 
COc1cc(-c2nn(-c3ccc(NC(=O)c4ccc(Cl)c(C(F)(F)F)c4)cc3)cc2-c2ccncc2)ccc1Cl | 26.7% |  | 24.3% | 6.21% (active) | 9.19% (active) | 31.8% |  | 21%
CC(=O)N1CCN(CCNC(=O)n2cc(-c3ccncc3)c(-c3cc(O)cc(Cl)c3)n2)CC1 | 100% |  | 49.3% | 76.8% | 43.6% | 122% | 91.3% | 93.4%
O=C1Nc2c(c(=O)n(-c3ccccc3)c3ccccc23)C(c2ccc(Cl)cc2)N1 (stereo not drawn) | 91.5% |  | 99.9% | 98% | 56.2% | 61% | 61.1% | 91.1%
COc1cc(/C(=C2/O[C@@H]([C@H]3COC(C)(C)O3)[C@H]3OC(C)(C)O[C@@H]23)c2ccc3c(c2)OCO3)cc(OC)c1OC | 55.9% | 79.5% | 73.3% |  | 9.6% (active) |  | 63.6% | 44.5%
COc1ccc(Oc2[nH]n(C3=Nc4ccccc4Sc4ccccc43)c(=O)c2C#N)cc1 | 92.8% | 98.2% | 101% |  | 93.5% |  | 104% | 101%
O=c1c2c(c3ccccc3n1-c1ccccc1)NC(=S)NC2c1ccc(Cl)cc1 (stereo not drawn) | 67.4% |  | 30.4% | 57.1% | 16.1% | 35.7% |  | 60%
C[C@]12C=CC(=O)C=C1[C@@H](F)C[C@@H]1[C@@H]2[C@@H](O)C[C@@]2(C)[C@H]1CC[C@]2(O)C(=O)CO | 99.4% | 78.5% | 103% |  | 105% | 105% | 100% | 87.4%
N#Cc1ccc(NC2c3ccccc3CC2O)cc1 (stereo not drawn) | 103% | 99.2% | 117% |  | 101% | 105% | 112% | 95.8%
CC(=O)Nc1nc(C)c(C(=O)NNS(=O)(=O)c2ccccc2)s1 | 114% |  | 125% | 106% | 52.1% | 105% | 125% | 110%
COC1=CC(c2ccc[nH]2)=N/C1=C\c1[nH]c(C)c(C(=O)CCCCC(=O)NC(C)(C)C)c1C | 40.1% | -11.2% (active) | 7.73% (active) |  |  | 30.5% | 20.5% | -15.1% (active)
O=C(Nc1ccc(-n2cc(-c3ccncc3)c(-c3ccc(Cl)c(O)c3)n2)cc1)c1ccc(Cl)c(Cl)c1 | 71.9% |  | 43.5% | 11.2% | 16.8% | 10.1% | 0.115% (active) | 27.9%
O=C(Nc1ccc(-n2cc(-c3ccncc3)c(-c3ccc(Cl)c(O)c3)n2)cc1)Nc1cc(C(F)(F)F)cc(C(F)(F)F)c1 | 23.8% |  | 6.62% (active) | 26.1% | 10.5% | 36.1% |  | 11%
COc1cc(-c2nn(-c3ccc(NC(=O)Nc4cc(C(F)(F)F)cc(C(F)(F)F)c4)cc3)cc2-c2ccncc2)ccc1Cl | 8.74% (active) |  | 0.886% (active) | 13.9% | -11% (active) | -7.63% (active) | 0.412% (active) | -4.41% (active)
COc1ccc(C(=O)NCCNc2nccc(-c3c(-c4ccc(F)cc4)nc4sccn34)n2)cc1 | 58.2% |  | 43.6% | 52.3% | 31.8% |  |  | 25.1%
CC(=O)Nc1nc(C)c(C(=O)NN)s1 | 85.9% |  | 137% | 97.4% | 94.7% | 84.2% | 102% | 99.1%
COc1cc(-c2nn(-c3ccc(NC(=O)Nc4ccc(Cl)c(Cl)c4)cc3)cc2-c2ccncc2)ccc1Cl | 47.5% |  | 29.1% | 35.2% | 13.4% | 21.8% | 16.1% | 28.4%

Compound | growth [1] | growth [2] | growth [3] | growth [4] | growth [5] | growth [6] | growth [7] | growth [8]
COC(=O)c1cc(O)c2cc3c(cc2c1-c1cc(OC)c(OC)c(OC)c1)OCO3 | 25.9% |  | 2.84% (active) | 17.8% | 20.8% | 52.3% | 25.7% | 21.9%
COc1ccc(C2CC(=O)c3c(O)cc(OC4OC(COC5OC(C)C(O)C(O)C5O)C(O)C(O)C4O)cc3O2)cc1O (stereo not drawn) | 121% |  | 102% | 113% | 43.6% | 129% | 124% | 95.1%
COc1ccccc1CNCCCN1C(=O)c2ccc3c4c(ccc(c24)C1=O)C(=O)N(CCCNCc1ccccc1OC)C3=O | -22.9% (active) | -71.6% (active) | -79.3% (active) |  | -60.5% (active) | -94.7% (active) | -79% (active) | -63.9% (active)
N#CC1=C(N2CCOCC2)NC2c3ccccc3Sc3ccccc3N2C1=N (stereo not drawn) | 85.8% | 97.2% | 107% |  | 97.2% | 104% | 110% | 98.4%
COc1ccc(/C(=C(\c2ccccc2)[N+](=O)[O-])c2ccc(OCCN3CCCC3)cc2)cc1 | 51.5% | 74.2% | 48.2% |  | 44.5% | 80.8% | 54.1% | 37.4%
Cc1ccccc1-n1c(C)nc2cc(NC(=O)c3ccc(Cl)cc3)ccc2c1=O | 29% |  | 43.7% | 86% | 74.8% | 80.9% | 76.6% | 57.8%
CC(O)CCC(C)[N+](=O)[O-] (stereo not drawn) | 103% | 106% |  | 104% | 109% | 126% | 103% | 101%
CC(C)CCCCCOC(=O)c1ccccc1SSc1ccccc1C(=O)OCCCCCC(C)C | 89.6% |  | 107% | 101% | 98.5% | 110% | 106% | 93.6%
O=C(Nc1ccc(-n2cc(-c3ccncc3)c(-c3ccc(Cl)c(O)c3)n2)cc1)c1ccc(Cl)c(C(F)(F)F)c1 | 47.2% |  | 3.99% (active) | -79.4% (active) | -100% (active) | 5.55% (active) | 3.31% (active) | 6.22% (active)
CCCCCCCCCc1cc[n+](CC(=O)c2ccc([N+](=O)[O-])cc2)cc1 | 22.2% | 15.2% | -20.8% (active) |  | -34.5% (active) | -76.3% (active) | -31.5% (active) | -41.3% (active)
CCOC(=O)c1sc(NS(=O)(=O)c2ccccc2)nc1C | 111% |  | 126% | 111% | 57.9% | 27.5% | 129% | 96.2%
CN1C(=O)C(=Cc2coc3ccc(Br)cc3c2=O)C(=O)N(C)C1=O | 101% | 106% | 109% |  | 95.2% | 98.5% | 114% | 88.3%
N#CCCCCCCCCCCC#N | 96.2% | 102% | 91.9% |  | 105% | 95% | 111% | 104%
O=C1c2cc([N+](=O)[O-])ccc2-c2cc(Cl)c(NC(=O)C(F)(F)F)cc21 | 85.2% | 108% | 114% |  | 104% | 104% | 114% | 35.8%
CC(CCN1CCN(CCC(C)CC(C)(C)C)C1CC(C)CC(C)(C)C)CC(C)(C)C (stereo not drawn) | 91.8% |  | 104% | 89.4% | 60.9% | 78.2% | 91% | 95.7%
CCCCCCNc1nc(N2CCOCC2)c2[nH]c(NCCCCCC)nc2n1 | -70.4% (active) | -81.4% (active) | -58.6% (active) |  | -100% (active) | -100% (active) | -89.9% (active) | -88.4% (active)
CC(=O)Nc1nc(C)c(C(=O)NNC(=O)Nc2ccccc2)s1 | 91.1% |  | 128% | 100% | 102% | 104% | 98.6% | 100%
C/C=C/C/C=C/[C@H](C)C[C@H](O)[C@@H]1C[C@@H]2O[C@H]2/C=C/[C@H](O)[C@@H](O)/C=C/C[C@H](C)CC(=O)O1 | 69.9% |  | 117% | 94.1% | 70.6% | 95.1% | 80.2% | 83.7%
